PMC7862700, “An all-to-all approach to the identification of sequence-specific readers for epigenetic DNA modifications on cytosine”

Tests used:
Experiment in all cases: DAPPL (digital affinity profiling via proximity ligation, sequencing); 10 mM Tris-HCl pH 7.5, 50 mM NaCl, 1 mM DTT, 4% glycerol, room temperature, 30 min; GST-TFs on glutathione beads, 16-mer random dsDNA library, 0.1% formaldehyde crosslink after washing; high values mean tight binding
Settings in all cases: protein: recombinant; tags: N-terminal GST; dsDNA, one strand shown
FLI1 = molecular target: T1, FLI1 (Homo sapiens, UniProt Q01543 1-452)
T1 sequence: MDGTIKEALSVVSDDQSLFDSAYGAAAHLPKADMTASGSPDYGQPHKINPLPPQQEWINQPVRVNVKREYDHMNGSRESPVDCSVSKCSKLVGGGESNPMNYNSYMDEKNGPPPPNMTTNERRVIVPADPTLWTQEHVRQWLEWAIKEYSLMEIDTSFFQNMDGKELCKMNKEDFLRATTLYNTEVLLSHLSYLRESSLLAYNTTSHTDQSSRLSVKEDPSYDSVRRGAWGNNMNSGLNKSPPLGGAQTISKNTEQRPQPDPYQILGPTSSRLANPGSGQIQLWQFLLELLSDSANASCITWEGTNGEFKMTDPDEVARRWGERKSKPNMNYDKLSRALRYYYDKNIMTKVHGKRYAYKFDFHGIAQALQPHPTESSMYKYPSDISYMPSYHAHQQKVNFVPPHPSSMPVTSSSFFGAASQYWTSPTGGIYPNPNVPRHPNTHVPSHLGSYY
Outline: (§1)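 After expression in yeast as GST fusions, human transcription factors were bound to glutathione beads, DNA-barcoded and mixed with a tag-only sample. The pools were incubated with 200 nmole of a 16-mer random double-stranded DNA library in Tris/NaCl/DTT/glycerol buffer (30 min, room temperature), washed and crosslinked with 0.1% formaldehyde. Proximity ligation with BsaI/T4 ligase ran for 1 h at 37 °C, before PCR amplification and sequencing on an Illumina NextSeq500. Binding signal is a hexamer's read frequency for a factor divided by its frequency for the tag-only sample.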

ELK1 = molecular target: T2, ELK1 (Homo sapiens, UniProt P19419 1-428)
T2 sequence: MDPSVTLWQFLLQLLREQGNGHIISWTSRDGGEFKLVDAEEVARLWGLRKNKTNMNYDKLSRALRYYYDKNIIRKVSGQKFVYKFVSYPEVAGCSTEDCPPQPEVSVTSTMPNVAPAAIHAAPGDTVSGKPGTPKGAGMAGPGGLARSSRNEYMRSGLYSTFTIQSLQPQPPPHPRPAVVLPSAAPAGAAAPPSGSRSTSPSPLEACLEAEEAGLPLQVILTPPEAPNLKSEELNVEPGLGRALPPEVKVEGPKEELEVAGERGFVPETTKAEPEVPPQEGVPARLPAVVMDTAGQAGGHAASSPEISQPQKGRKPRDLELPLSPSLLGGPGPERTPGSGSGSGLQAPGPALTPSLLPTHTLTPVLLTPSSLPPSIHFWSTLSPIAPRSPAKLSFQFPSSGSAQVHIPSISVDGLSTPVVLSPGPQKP
Outline: as §1

GABPA = molecular target: T3, GABPA (Homo sapiens, UniProt Q06546 1-454)
T3 sequence: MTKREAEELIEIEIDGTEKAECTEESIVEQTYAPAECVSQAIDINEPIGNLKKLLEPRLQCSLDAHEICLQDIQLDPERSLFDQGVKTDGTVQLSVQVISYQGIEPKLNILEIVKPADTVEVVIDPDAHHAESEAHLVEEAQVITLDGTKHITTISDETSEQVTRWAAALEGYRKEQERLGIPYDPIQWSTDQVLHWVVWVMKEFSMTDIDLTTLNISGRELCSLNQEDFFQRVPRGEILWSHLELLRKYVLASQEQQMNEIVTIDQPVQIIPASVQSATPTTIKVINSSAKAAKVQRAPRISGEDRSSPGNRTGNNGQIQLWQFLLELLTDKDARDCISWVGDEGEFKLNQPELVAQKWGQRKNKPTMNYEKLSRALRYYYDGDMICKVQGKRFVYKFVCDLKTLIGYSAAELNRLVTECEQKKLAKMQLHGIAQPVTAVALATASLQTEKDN
Outline: as §1

ERG = molecular target: T4, ERG (Homo sapiens, UniProt P11308 1-479)
T4 sequence: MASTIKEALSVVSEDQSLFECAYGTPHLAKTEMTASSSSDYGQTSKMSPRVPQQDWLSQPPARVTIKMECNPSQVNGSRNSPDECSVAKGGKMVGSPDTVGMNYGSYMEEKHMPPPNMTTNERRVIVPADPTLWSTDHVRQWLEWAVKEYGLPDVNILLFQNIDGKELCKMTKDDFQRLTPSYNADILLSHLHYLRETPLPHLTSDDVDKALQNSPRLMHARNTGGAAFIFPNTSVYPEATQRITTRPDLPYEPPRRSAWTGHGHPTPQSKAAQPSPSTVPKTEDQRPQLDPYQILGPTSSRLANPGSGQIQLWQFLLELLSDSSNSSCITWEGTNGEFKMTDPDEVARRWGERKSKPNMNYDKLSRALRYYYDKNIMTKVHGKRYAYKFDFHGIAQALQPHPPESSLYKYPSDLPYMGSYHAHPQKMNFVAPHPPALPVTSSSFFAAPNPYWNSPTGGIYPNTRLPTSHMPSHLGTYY
Outline: as §1

ELF1 = ELF1 (Homo sapiens, UniProt P32519 1-619)
Chain of ELF1 (P32519 whole entry): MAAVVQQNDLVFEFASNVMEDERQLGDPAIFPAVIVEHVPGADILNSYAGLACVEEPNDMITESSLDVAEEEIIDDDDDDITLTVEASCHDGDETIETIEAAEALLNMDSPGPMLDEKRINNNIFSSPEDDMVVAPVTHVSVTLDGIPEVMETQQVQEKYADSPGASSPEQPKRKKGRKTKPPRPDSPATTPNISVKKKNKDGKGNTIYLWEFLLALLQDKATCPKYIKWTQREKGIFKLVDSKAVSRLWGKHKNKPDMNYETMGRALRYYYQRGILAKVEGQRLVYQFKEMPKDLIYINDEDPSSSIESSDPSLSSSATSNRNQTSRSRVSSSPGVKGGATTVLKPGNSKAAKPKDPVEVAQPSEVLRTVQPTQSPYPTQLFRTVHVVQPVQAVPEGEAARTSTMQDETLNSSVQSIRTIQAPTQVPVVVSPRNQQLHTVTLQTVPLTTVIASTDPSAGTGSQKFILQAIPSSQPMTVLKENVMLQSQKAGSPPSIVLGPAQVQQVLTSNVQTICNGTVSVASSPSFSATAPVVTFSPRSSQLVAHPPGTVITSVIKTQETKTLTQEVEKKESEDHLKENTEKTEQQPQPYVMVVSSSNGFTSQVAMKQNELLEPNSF
Outline: as §1

EHF = molecular target: T5, EHF (Homo sapiens, UniProt Q9NZC4 1-300)
T5 sequence: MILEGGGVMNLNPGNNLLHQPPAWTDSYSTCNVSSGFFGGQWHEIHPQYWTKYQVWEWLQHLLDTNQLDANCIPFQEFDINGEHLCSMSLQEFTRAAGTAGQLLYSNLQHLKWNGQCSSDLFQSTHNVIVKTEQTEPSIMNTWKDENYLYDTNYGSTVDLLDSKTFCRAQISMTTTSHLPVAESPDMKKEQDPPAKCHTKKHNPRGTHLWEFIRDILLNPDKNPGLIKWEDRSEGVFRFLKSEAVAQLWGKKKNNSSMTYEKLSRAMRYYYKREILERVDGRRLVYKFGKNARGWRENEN
Outline: as §1

SPI1 = SPI1 (Homo sapiens, UniProt P17947 1-270)
Outline: as §1

SPIB = SPIB (Homo sapiens, UniProt Q01892 1-262)
Chain of SPIB (Q01892 whole entry): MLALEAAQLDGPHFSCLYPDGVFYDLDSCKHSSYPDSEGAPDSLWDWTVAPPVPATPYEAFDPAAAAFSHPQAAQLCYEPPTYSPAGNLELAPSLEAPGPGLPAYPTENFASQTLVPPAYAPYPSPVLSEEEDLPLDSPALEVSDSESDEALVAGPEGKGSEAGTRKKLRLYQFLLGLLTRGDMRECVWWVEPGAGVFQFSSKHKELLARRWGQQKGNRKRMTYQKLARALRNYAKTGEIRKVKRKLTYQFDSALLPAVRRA
Outline: as §1

ELK3 = molecular target: T6, ELK3 (Homo sapiens, UniProt P41970 1-407)
T6 sequence: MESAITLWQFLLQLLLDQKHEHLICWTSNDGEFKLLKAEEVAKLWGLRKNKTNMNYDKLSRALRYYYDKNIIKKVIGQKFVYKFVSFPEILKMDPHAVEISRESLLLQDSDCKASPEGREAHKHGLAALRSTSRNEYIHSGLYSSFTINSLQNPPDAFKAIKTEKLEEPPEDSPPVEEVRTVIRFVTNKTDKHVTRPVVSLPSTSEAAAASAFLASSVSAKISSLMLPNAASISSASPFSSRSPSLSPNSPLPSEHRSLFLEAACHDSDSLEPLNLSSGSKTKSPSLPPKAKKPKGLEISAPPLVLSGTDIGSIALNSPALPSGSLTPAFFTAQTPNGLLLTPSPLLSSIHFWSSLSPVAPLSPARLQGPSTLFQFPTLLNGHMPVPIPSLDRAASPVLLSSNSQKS
Outline: as §1

FEV = molecular target: T7, FEV (Homo sapiens, UniProt Q99581 1-238)
T7 sequence: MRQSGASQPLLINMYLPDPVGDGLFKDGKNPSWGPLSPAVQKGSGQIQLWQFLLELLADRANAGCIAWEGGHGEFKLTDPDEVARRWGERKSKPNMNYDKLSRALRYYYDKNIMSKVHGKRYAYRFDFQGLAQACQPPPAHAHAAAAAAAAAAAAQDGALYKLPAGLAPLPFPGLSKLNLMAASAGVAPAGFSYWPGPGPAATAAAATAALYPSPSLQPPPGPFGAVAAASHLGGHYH
Outline: as §1

ETV5 = ETV5 (Homo sapiens, UniProt P41161 1-510)
Chain of ETV5 (P41161 whole entry): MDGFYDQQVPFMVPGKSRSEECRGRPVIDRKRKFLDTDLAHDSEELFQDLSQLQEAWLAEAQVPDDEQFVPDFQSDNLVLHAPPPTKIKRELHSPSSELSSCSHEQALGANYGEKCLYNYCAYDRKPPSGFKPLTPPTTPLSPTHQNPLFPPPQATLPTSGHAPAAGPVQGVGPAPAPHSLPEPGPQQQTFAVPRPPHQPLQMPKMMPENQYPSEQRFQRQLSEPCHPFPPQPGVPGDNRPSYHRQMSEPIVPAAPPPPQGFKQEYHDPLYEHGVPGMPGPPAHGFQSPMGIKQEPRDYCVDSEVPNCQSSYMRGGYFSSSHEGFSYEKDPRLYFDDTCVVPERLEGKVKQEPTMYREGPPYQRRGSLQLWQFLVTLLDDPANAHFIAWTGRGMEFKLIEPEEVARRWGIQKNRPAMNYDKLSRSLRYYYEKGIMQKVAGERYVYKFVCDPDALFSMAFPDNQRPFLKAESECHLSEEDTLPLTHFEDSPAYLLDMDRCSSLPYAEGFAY
Outline: as §1

SPIC = molecular target: T8, SPIC (Homo sapiens, UniProt Q8N5J4 1-248)
T8 sequence: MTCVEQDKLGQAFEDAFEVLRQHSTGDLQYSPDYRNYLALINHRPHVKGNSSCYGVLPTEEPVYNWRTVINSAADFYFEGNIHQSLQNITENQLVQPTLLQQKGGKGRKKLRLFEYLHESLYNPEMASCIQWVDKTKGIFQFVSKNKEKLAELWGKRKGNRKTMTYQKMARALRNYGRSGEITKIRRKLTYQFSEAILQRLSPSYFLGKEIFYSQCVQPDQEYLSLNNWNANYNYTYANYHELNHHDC
Outline: as §1

ELF4 = ELF4 (Homo sapiens, UniProt Q99607 1-663)
Chain of ELF4 (Q99607 whole entry): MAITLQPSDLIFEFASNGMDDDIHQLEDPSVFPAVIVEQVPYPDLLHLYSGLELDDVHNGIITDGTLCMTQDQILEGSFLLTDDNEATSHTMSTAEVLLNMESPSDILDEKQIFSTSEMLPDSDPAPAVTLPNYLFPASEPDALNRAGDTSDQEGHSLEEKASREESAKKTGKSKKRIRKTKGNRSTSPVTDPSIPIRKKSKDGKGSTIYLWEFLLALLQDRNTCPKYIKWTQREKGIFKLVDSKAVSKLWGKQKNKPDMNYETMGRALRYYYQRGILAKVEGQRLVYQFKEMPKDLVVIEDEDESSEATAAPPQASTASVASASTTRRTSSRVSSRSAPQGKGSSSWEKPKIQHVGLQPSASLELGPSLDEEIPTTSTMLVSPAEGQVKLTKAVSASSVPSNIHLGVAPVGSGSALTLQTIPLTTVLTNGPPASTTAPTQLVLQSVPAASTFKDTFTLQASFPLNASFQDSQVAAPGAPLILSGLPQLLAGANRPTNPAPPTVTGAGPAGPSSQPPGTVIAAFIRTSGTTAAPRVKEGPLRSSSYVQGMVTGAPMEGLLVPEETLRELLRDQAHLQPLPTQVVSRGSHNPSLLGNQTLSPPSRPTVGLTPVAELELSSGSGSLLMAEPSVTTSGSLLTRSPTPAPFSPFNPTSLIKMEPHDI
Outline: as §1

ELK4 = molecular target: T9, ELK4 (Homo sapiens, UniProt P28324-2 1-405)
T9 sequence: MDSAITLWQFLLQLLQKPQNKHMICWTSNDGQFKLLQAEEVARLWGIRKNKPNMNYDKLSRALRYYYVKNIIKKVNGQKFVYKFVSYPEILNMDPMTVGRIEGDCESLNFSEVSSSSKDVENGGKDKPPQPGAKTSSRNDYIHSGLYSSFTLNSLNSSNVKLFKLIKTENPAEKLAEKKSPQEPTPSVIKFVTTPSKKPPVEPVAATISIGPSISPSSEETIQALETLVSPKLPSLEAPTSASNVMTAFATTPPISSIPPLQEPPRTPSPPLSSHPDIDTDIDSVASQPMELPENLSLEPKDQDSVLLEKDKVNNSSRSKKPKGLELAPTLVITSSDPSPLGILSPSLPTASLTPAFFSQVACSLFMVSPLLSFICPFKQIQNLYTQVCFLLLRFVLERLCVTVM
Outline: as §1

ETV2 = molecular target: T10, ETV2 (Homo sapiens, UniProt O00321 1-342)
T10 sequence: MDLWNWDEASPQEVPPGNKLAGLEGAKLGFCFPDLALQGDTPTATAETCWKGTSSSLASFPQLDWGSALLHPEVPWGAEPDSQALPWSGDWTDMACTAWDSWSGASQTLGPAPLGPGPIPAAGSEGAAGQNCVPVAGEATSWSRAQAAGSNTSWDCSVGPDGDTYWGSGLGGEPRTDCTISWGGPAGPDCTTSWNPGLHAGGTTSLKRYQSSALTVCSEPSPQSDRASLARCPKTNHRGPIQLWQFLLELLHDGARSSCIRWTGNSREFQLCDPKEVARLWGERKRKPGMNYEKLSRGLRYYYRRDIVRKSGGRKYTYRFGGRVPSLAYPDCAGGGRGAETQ
Outline: as §1

ELF3 = molecular target: T11, ELF3 (Homo sapiens, UniProt P78545 1-371)
T11 sequence: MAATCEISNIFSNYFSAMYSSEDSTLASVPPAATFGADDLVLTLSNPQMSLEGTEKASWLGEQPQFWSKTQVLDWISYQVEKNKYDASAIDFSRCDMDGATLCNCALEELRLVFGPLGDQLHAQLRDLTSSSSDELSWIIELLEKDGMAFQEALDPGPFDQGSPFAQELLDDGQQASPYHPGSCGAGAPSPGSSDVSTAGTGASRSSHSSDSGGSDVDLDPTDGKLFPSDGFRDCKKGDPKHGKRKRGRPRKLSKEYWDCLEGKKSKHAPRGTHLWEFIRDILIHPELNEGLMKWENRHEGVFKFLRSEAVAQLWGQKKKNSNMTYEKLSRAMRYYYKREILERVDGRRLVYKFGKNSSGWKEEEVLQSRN
Outline: as §1

ETV1 = ETV1 (Homo sapiens, UniProt P50549 1-477)
Chain of ETV1 (P50549 whole entry): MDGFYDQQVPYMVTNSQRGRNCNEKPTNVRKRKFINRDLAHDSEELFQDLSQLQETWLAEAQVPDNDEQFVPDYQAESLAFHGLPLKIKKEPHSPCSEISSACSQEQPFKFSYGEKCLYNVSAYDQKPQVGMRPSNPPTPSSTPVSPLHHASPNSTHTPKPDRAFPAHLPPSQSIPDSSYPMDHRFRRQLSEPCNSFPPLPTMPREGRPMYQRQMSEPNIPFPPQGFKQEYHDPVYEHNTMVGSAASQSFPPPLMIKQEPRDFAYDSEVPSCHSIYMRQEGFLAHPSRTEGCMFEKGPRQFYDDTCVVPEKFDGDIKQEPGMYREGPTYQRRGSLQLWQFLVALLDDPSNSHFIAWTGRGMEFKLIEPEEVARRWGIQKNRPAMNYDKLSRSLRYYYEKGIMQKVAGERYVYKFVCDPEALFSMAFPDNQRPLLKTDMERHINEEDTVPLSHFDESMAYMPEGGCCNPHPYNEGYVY
Outline: as §1

CRX = CRX (Homo sapiens, UniProt O43186 1-299)
Chain of CRX (O43186 whole entry): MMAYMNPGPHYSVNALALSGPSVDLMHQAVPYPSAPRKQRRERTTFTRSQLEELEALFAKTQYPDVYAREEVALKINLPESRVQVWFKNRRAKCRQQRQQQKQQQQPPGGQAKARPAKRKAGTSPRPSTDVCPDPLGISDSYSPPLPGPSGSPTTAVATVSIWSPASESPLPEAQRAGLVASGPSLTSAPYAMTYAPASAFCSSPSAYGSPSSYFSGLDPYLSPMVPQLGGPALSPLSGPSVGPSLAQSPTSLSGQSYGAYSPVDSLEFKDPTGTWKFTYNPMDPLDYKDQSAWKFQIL
Outline: as §1

Sequence | binding signal (FLI1) | binding signal (ELK1) | binding signal (GABPA) | binding signal (ERG) | binding signal (ELF1) | binding signal (EHF) | binding signal (SPI1) | binding signal (SPIB) | binding signal (ELK3) | binding signal (FEV) | binding signal (ETV5) | binding signal (SPIC) | binding signal (ELF4) | binding signal (ELK4) | binding signal (ETV2) | binding signal (ELF3) | binding signal (ETV1) | binding signal (CRX)
TGGACA | 1.06 fold enrichment (6-mer frequency, TF over GST control) | 1.07 fold enrichment (6-mer frequency, TF over GST control) | 1.11 fold enrichment (6-mer frequency, TF over GST control) | 1.05 fold enrichment (6-mer frequency, TF over GST control) | 1.15 fold enrichment (6-mer frequency, TF over GST control) | 1.05 fold enrichment (6-mer frequency, TF over GST control) | 1.03 fold enrichment (6-mer frequency, TF over GST control) | 1.08 fold enrichment (6-mer frequency, TF over GST control) | 1.07 fold enrichment (6-mer frequency, TF over GST control) | 1.1 fold enrichment (6-mer frequency, TF over GST control) | 1.08 fold enrichment (6-mer frequency, TF over GST control) | 1.05 fold enrichment (6-mer frequency, TF over GST control) | 1.13 fold enrichment (6-mer frequency, TF over GST control) | 1.03 fold enrichment (6-mer frequency, TF over GST control) | 1.03 fold enrichment (6-mer frequency, TF over GST control) | 1.15 fold enrichment (6-mer frequency, TF over GST control) | 1.03 fold enrichment (6-mer frequency, TF over GST control) | –
CTCAGT | 1.16 fold enrichment (6-mer frequency, TF over GST control) | 1.21 fold enrichment (6-mer frequency, TF over GST control) | 1.2 fold enrichment (6-mer frequency, TF over GST control) | 1.13 fold enrichment (6-mer frequency, TF over GST control) | 1.22 fold enrichment (6-mer frequency, TF over GST control) | 1.06 fold enrichment (6-mer frequency, TF over GST control) | 1.18 fold enrichment (6-mer frequency, TF over GST control) | 1.14 fold enrichment (6-mer frequency, TF over GST control) | 1.24 fold enrichment (6-mer frequency, TF over GST control) | 1.12 fold enrichment (6-mer frequency, TF over GST control) | 1.14 fold enrichment (6-mer frequency, TF over GST control) | 1.24 fold enrichment (6-mer frequency, TF over GST control) | 1.21 fold enrichment (6-mer frequency, TF over GST control) | 1.19 fold enrichment (6-mer frequency, TF over GST control) | 1.2 fold enrichment (6-mer frequency, TF over GST control) | 1.35 fold enrichment (6-mer frequency, TF over GST control) | 1.12 fold enrichment (6-mer frequency, TF over GST control) | 1.08 fold enrichment (6-mer frequency, TF over GST control)
